# Data as given in PubChem BioAssay (NCI).
# This is part of a sample that, as a whole, favours compounds with a hit. Of some 79,000 tested, about 15% had one in any assay. Values without a mark were called inactive. Active and inactive are the calls of the source. No stated cut-off is given here; in the data, active means growth inhibition above about 70%; inactive means the rest.
# Assays:
# [1] = NCI Yeast Anticancer Drug Screen. Data for the rad50 strain (AID 155);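 further: 0% = growth of vehicle-only cultures of the same strain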; conditions: S. cerevisiae rad50 strain growth inhibition, hits give high values
# Outline: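 Vehicle-treated cultures provide the reference for the growth inhibition reported for compound-exposed, repair-deficient yeast.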
# [2] = NCI Yeast Anticancer Drug Screen. Data for the mec2-1 strain (AID 157); conditions: S. cerevisiae mec2-1 strain, hits give high values
# Outline: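 Compounds were applied to mec2-1 yeast cells. Their growth was then compared with that of vehicle-treated cultures to give growth inhibition.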
# [3] = NCI Yeast Anticancer Drug Screen. Data for the sgs1 mgt1 strain (AID 161);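 further: 0% = growth of cultures given vehicle only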; conditions: S. cerevisiae sgs1 mgt1 strain, hits give high values
# Outline: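 Percent growth inhibition was derived by comparing compound-exposed mutant yeast with vehicle-exposed cultures. The strain carries alterations in DNA damage repair.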
# [4] = NCI Yeast Anticancer Drug Screen. Data for the cln2 rad14 strain (AID 165);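 further: 0% = growth equal to vehicle treated cultures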; conditions: S. cerevisiae cln2 rad14 strain, hits give high values
# Outline: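 Strain: cln2 rad14 yeast, altered in cell cycle control and DNA damage repair. Read-out: growth inhibition vs vehicle.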
# [5] = NCI Yeast Anticancer Drug Screen. Data for the bub3 strain (AID 167); conditions: S. cerevisiae bub3 mutant strain, hits give high values
# Outline: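 Mutant yeast screening strain plus compound; vehicle-treated cultures serve as the 0% inhibition reference.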
# [6] = NCI Yeast Anticancer Drug Screen. Data for the mlh1 rad18 strain (AID 175); conditions: S. cerevisiae mlh1 rad18 strain growth inhibition, hits give high values
# Outline: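 A repair-deficient yeast strain is exposed to test compound, and growth is scored relative to vehicle-treated controls.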
# [7] = at 5.0 µM (retest, dose inferred, filed as 0.5)
# [8] = at 50.0 µM (retest, dose inferred, filed as 5.0)
Structure (SMILES),"growth inhibition [1, 7]","growth inhibition [1, 8]",growth inhibition ([1]; at 50.0 µM),"growth inhibition [2, 7] [%]","growth inhibition [2, 8]",growth inhibition ([2]; at 50.0 µM),"growth inhibition [3, 7] [%]","growth inhibition [3, 8]",growth inhibition ([3]; at 50.0 µM),"growth inhibition [4, 7]","growth inhibition [4, 8]",growth inhibition ([4]; at 50.0 µM),"growth inhibition [5, 7]","growth inhibition [5, 8]",growth inhibition ([5]; at 50.0 µM),"growth inhibition [6, 7] [%]","growth inhibition [6, 8]",growth inhibition ([6]; at 50.0 µM)
CCCCCCCCCCCC(=O)OCC(C)C,5%,-19%,0.95%,-7,20%,-13%,0,4%,7.55%,20%,-11%,-3.95%,0%,-18%,-2.1%,-16,-8%,15.5%
CN1CCN(CC(C(=O)O)(c2ccccc2)c2ccccc2)CC1,-1%,2%,-1.85%,3,-5%,5.05%,-3,0%,-16.6%,4%,-1%,14.2%,0%,-5%,59.5%,-1,-4%,-13.2%
COC1=C(C)C(=O)C2=C(C1=O)C1C3CC4=C(C(=O)C(OC)=C(C)C4=O)C(CNC(=O)C(C)=O)N3C(C#N)C(C2)N1C (configuration not stated),78% (active),98% (active),90.2% (active),53,99% (active),92% (active),35,99% (active),91.7% (active),88% (active),96% (active),89.6% (active),22%,98% (active),90.2% (active),51,99% (active),88.3% (active)
CCC(CC=C(C)C)(CC=C(C)C)c1ccncc1 (tested in a mixture with another compound),-7%,84% (active),97.8% (active),-8,76% (active),99% (active),1,80% (active),98.9% (active),-5%,50%,70.5% (active),1%,76% (active),93.2% (active),-4,74% (active),96.2% (active)
CC(C)CCC(C)(C)c1cc(O)ccc1O,35%,99% (active),98.4% (active),13,99% (active),99.5% (active),16,98% (active),75.7% (active),14%,92% (active),87.5% (active),79% (active),98% (active),98.8% (active),35,99% (active),97.6% (active)
O=[N+]([O-])c1ccc(N/N=C/c2cccnc2)cc1,20%,49%,66.4%,-5,6%,-12.1%,1,26%,60.1%,3%,15%,-0.05%,3%,44%,29.4%,9,26%,45.5%
COc1ccc(C2COc3c(ccc(O)c3O)C2)cc1OC (configuration not stated),-14%,28%,25.2%,1,55%,43.6%,-3,66%,40.1%,0%,41%,55.7%,0%,26%,32.9%,0,74% (active),40.2%
CCCCCCC(=O)OCCN(CCOC(=O)CCCCCC)C(=O)C(C)OC(=O)CCCCCC (configuration not stated),2%,56%,91.7% (active),4,19%,85.4% (active),2,62%,98.4% (active),1%,18%,66.2%,-1%,66%,98.2% (active),-3,58%,97.6% (active)
Oc1ccc(Cl)cc1-c1ccccc1,-1%,86% (active),94.1% (active),-15,83% (active),97% (active),-13,76% (active),90.2% (active),-48%,68%,74.2% (active),1%,68%,94.7% (active),11,91% (active),91.7% (active)
